The values below come from PubChem BioAssay (NCI).

About 83,000 compounds went through this panel and 20% of them were active in at least one assay; those are over-represented in the sample as a whole.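 Cells were grown in 96-well plates and exposed to the test compound at a single concentration for 48 hours; results are reported as percent growth, with values below 10 considered active.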 Active and inactive are the calls of the source.

One test has as its system LOX IMVI melanoma. In words: NCI-60 one-dose screen, 48 h (100 = growth as untreated, 0 = no growth, -100 = all killed). The settings on record: 10 µM unless noted.
Turning to `CCCNC(=O)Oc1ccc(/C(=C(\C)c2ccccc2)c2ccc(OCCCN(C)C)cc2)cc1`, the growth was 75.6% (inactive).

On to `O=C(CSc1nc2sc3c(c2c(=O)n1-c1ccc(Cl)cc1)CCCC3)Nc1nc(-c2cccc(Br)c2)cs1`, for which the growth is 84.3% (inactive).

Take `O=C1c2ccc3c4c(ccc(c24)C(=O)N1CCCNCc1ccccc1F)C(=O)N(CCCNCc1ccccc1F)C3=O`: the growth was -71.9% (active).

In the case of `CCN(CC)c1ccc(/C=N/NC(=O)CSc2nc3ccccc3c(=O)n2CCc2ccc(S(N)(=O)=O)cc2)c(O)c1`, the growth is 11.5% (inactive).

For the molecule `CCCCCN1C=C/C(=C\C(=O)N(C)c2ccc(Oc3ccccc3)cc2)c2ccccc21`, the growth is 86.6% (inactive).

`C/C=C(\C)C(=O)NC1=CC[C@@]2(C)C(=CCC3C2CC[C@@]2(C)C3CC[C@@H]2C(C)N(C)C)C1=O` (stereo not given in full): the growth was -53.2% (active).

Consider `C[C@H]1[C@H](C)CC[C@]2(C(=O)NCC#CCN3CCN(C)CC3)CC[C@]3(C)C(=CC[C@@H]4[C@@]5(C)Cc6c([nH]c7ccccc67)C(C)(C)[C@@H]5CC[C@]43C)[C@H]12`, for which the growth was 70.9% (inactive).

As for `CCOC(=O)c1cc(C(=O)c2ccc(Br)cc2)n2ccc(/C=C/c3cc[n+](CC(=O)c4ccc(OC)cc4)cc3)cc12`, the growth is 81% (inactive).

In the case of `NC(=NCCCOc1ccc(F)cc1)Nc1ccc(I)cc1`, the growth is 84.4% (inactive).

Regarding `O=C(/C=C(/C=C/c1coc2ccccc12)OB(F)F)/C=C/c1coc2ccccc12`, the growth was 84.9% (inactive).

`COc1cc(NC(=O)CSc2nc3ccc(C)cc3c(=O)n2Cc2ccccc2)cc(OC)c1OC`: the growth was 61.7% (inactive).

Regarding `Oc1ccc(C2c3ccccc3Oc3ccccc32)c2cccnc12`, the growth was 5.35% (active).

`Cc1ccc(C(=O)/C(=C\c2ccc([N+](=O)[O-])cc2)S(=O)Cc2ccc(F)cc2)cc1` (stereo not given): the growth is -39% (active).

Consider `COc1cc2oc(-c3cccc(C(=O)Nc4ccccc4)c3)cc(=O)c2c(O)c1OC`, for which the growth was 88.1% (inactive).

For the molecule `COc1ccc(C(=O)/C=C/c2cc3ccccc3n3nnnc23)cc1`, the growth is 104% (inactive).

On to `Cc1nc2sccn2c1-c1nc2sccn2c1/C=C1/C(=O)Nc2ccccc21`, for which the growth is 36.3% (inactive).

For `COc1cc2c(c(OC)c1OC)CCC(c1cccc(NC(=O)c3cccc(Br)c3)c1)O2` (stereo not given), the growth is 92.4% (inactive).

Turning to `CCCCCN1C=C/C(=C\C(=O)N(C)c2ccccc2Br)c2ccccc21`, the growth was 93.6% (inactive).

As for `COc1ccc(C(=O)c2cc(OC)c(OC)c(OC)c2)cc1O`, the growth is 15.4% (inactive).

For the molecule `CC(C)(C)c1cc(C=O)cc(C(C)(C)C)c1O`, the growth was 98.4% (inactive).

As for `CCOC(=O)c1nc2c3ccccc3ccn2c1C(=O)OCC`, the growth was 98.6% (inactive).

Consider `CC(C)=CCC[C@](C)(O)[C@H]1CC[C@]2(C)[C@@H]1CC[C@@H]1[C@@]3(C)C/C(=C/c4ccccc4)C(=O)C(C)(C)[C@@H]3CC[C@]12C`, for which the growth is 93.4% (inactive).

Consider `C=C(C)[C@@H]1CC[C@]2(C(=O)N3CCN(C)CC3)CC[C@]3(C)[C@H](CC[C@@H]4[C@@]5(C)CC[C@H](O)C(C)(C)[C@@H]5CC[C@]43C)[C@@H]12`, for which the growth was -80.9% (active).

A further test has as its system SK-MEL-28 melanoma. Described as above. The settings on record: 10 µM unless noted.
Regarding `c1ccc(Cn2cnc3ccc(-c4nc(-c5ccc6c(c5)ncn6C5CCCCC5)cn5ccnc45)cc32)cc1`, the growth was 0.441% (active).

With `N/C(=N\C(N)=N\c1nc2ccccc2s1)c1cccc(Cl)c1`, the growth was 104% (inactive).

Turning to `O=C(Cc1ccccc1)NNc1nc(Cl)nc(N2CCN(C(c3ccccc3)c3ccccc3)CC2)n1`, the growth was 101% (inactive).

On to `CCN(CC)c1ccc(C(=O)c2ccccc2)cc1`, for which the growth is 104% (inactive).

Turning to `O=C(Nc1ncc(Cc2cc(Cl)ccc2Cl)s1)c1cccs1`, the growth is 63.7% (inactive).

As for `COc1cc(C2C3CC4CCCC[C@H]4N3[C@@]3(C(=O)Nc4cc(Cl)ccc43)C2C(=O)c2nc3ccccc3[nH]2)cc(OC)c1OC` (stereo not given in full), the growth was 82.4% (inactive).

For `CC(=O)[C@@H]1CC[C@]2(C(N)=O)CC[C@]3(C)[C@H](CC[C@@H]4[C@@]5(C)CCCNC(C)(C)[C@@H]5CC[C@]43C)[C@@H]12`, the growth was 95.8% (inactive).

With `Cc1cccc(C)c1N=c1oc2ccc(Cl)cc2nc1-c1ccccc1O`, the growth is 93.4% (inactive).

`O=S(=O)(NCCCNc1nccc(-c2c(-c3cccc(O)c3)nc3occn23)n1)c1ccc(Cl)cc1`: the growth was 30.3% (inactive).

Take `N#C/C(=C\c1ccc([N+](=O)[O-])s1)c1nc2cc(Br)ccc2s1`: the growth was 12% (inactive).

For the molecule `Oc1ccc(C(c2ccc(O)cc2)c2ccc(Br)cn2)cc1`, the growth was 109% (inactive).

`Cc1nc2sccn2c1-c1cn2ccsc2n1`: the growth was 104% (inactive).

Regarding `CCOC(=O)/C(C#N)=C1/NNC(=Nc2cccnc2)S1`, the growth was 105% (inactive).

As for `O=S(=O)(NCCCNc1nccc(-c2c(-c3cccc(F)c3)nc3sccn23)n1)c1cccc2ccccc12`, the growth was 77.5% (inactive).

On to `CCCNC(=O)Oc1ccc(/C(=C(\C)c2ccccc2)c2ccc(OCCCN(C)C)cc2)cc1`, for which the growth is 70.8% (inactive).

`O=C(CSc1nc2sc3c(c2c(=O)n1-c1ccc(Cl)cc1)CCCC3)Nc1nc(-c2cccc(Br)c2)cs1`: the growth is 84.4% (inactive).

On to `O=C1c2ccc3c4c(ccc(c24)C(=O)N1CCCNCc1ccccc1F)C(=O)N(CCCNCc1ccccc1F)C3=O`, for which the growth was -93.6% (active).

As for `CCN(CC)c1ccc(/C=N/NC(=O)CSc2nc3ccccc3c(=O)n2CCc2ccc(S(N)(=O)=O)cc2)c(O)c1`, the growth is 47.9% (inactive).

In the case of `CCCCCN1C=C/C(=C\C(=O)N(C)c2ccc(Oc3ccccc3)cc2)c2ccccc21`, the growth was 102% (inactive).

For the molecule `C/C=C(\C)C(=O)NC1=CC[C@@]2(C)C(=CCC3C2CC[C@@]2(C)C3CC[C@@H]2C(C)N(C)C)C1=O` (stereo not given in full), the growth was -66.5% (active).

In the case of `C[C@H]1[C@H](C)CC[C@]2(C(=O)NCC#CCN3CCN(C)CC3)CC[C@]3(C)C(=CC[C@@H]4[C@@]5(C)Cc6c([nH]c7ccccc67)C(C)(C)[C@@H]5CC[C@]43C)[C@H]12`, the growth is 82.3% (inactive).

As for `CCOC(=O)c1cc(C(=O)c2ccc(Br)cc2)n2ccc(/C=C/c3cc[n+](CC(=O)c4ccc(OC)cc4)cc3)cc12`, the growth is 106% (inactive).

Take `NC(=NCCCOc1ccc(F)cc1)Nc1ccc(I)cc1`: the growth was 88.3% (inactive).

`O=C(/C=C(/C=C/c1coc2ccccc12)OB(F)F)/C=C/c1coc2ccccc12`: the growth was 101% (inactive).

On to `COc1cc(NC(=O)CSc2nc3ccc(C)cc3c(=O)n2Cc2ccccc2)cc(OC)c1OC`, for which the growth is 75.1% (inactive).

`Oc1ccc(C2c3ccccc3Oc3ccccc32)c2cccnc12`: the growth was 36% (inactive).

With `Cc1ccc(C(=O)/C(=C\c2ccc([N+](=O)[O-])cc2)S(=O)Cc2ccc(F)cc2)cc1` (stereo not given), the growth is 17.3% (inactive).

`COc1cc2oc(-c3cccc(C(=O)Nc4ccccc4)c3)cc(=O)c2c(O)c1OC`: the growth is 87.4% (inactive).

With `COc1ccc(C(=O)/C=C/c2cc3ccccc3n3nnnc23)cc1`, the growth was 110% (inactive).

As for `Cc1nc2sccn2c1-c1nc2sccn2c1/C=C1/C(=O)Nc2ccccc21`, the growth was 45.3% (inactive).

Consider `COc1cc2c(c(OC)c1OC)CCC(c1cccc(NC(=O)c3cccc(Br)c3)c1)O2` (stereo not given), for which the growth was 90.9% (inactive).

As for `CCCCCN1C=C/C(=C\C(=O)N(C)c2ccccc2Br)c2ccccc21`, the growth is 105% (inactive).

Regarding `COc1ccc(C(=O)c2cc(OC)c(OC)c(OC)c2)cc1O`, the growth was 57.6% (inactive).

As for `CC(C)(C)c1cc(C=O)cc(C(C)(C)C)c1O`, the growth was 111% (inactive).

Regarding `CCOC(=O)c1nc2c3ccccc3ccn2c1C(=O)OCC`, the growth was 113% (inactive).

As for `CC(C)=CCC[C@](C)(O)[C@H]1CC[C@]2(C)[C@@H]1CC[C@@H]1[C@@]3(C)C/C(=C/c4ccccc4)C(=O)C(C)(C)[C@@H]3CC[C@]12C`, the growth was 104% (inactive).

As for `C=C(C)[C@@H]1CC[C@]2(C(=O)N3CCN(C)CC3)CC[C@]3(C)[C@H](CC[C@@H]4[C@@]5(C)CC[C@H](O)C(C)(C)[C@@H]5CC[C@]43C)[C@@H]12`, the growth was -85.1% (active).
